# From the supplement of paper PMC8253809
# “And” between values parts separate entries of the source, which are not always exact repeats. Equal entries are not always repeated.
# Key:
# Experiment in all cases: growth inhibition (% activity, log2 RLU normalised to DMSO / staurosporine); higher = more growth inhibition
# Settings in all cases: 33 µM
# DIPGX29 = tested on: DIPGX29 (H3.3 K27M diffuse intrinsic pontine glioma line)
# Outline: (§1)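 Approved drugs were tested in triplicate at a single final concentration of about 33 μM for 7 days at 37 °C, 5% CO2, on pHGG cell lines and H9-derived neural stem cells. Readout was CellTiter-Glo luminescence, log2-transformed and scaled per plate to % activity between solvent and positive control wells. The median over replicates gives the growth-inhibition value.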
# DIPGX37 = tested on: DIPGX37 (H3.3 K27M diffuse intrinsic pontine glioma line)
# Outline: as §1
# DIPGX7 = tested on: DIPGX7 (H3.3 K27M diffuse intrinsic pontine glioma line)
# Outline: as §1
# DIPGX9 = tested on: DIPGX9 (diffuse intrinsic pontine glioma line)
# Outline: as §1
# HGGX39 = tested on: HGGX39 (paediatric high-grade glioma line)
# Outline: as §1
# HGGX6 = tested on: HGGX6 (H3.3 G34R paediatric high-grade glioma line)
# Outline: as §1
# HNSC = tested on: HNSC
# Outline: as §1
# SUDIPGIV = tested on: SUDIPGIV (diffuse intrinsic pontine glioma line)
# Outline: as §1
# SUDIPGVI = tested on: SUDIPGVI (diffuse intrinsic pontine glioma line)
# Outline: as §1
# SUDIPGXIII = tested on: SUDIPGXIII (diffuse intrinsic pontine glioma line)
# Outline: as §1
Compound,growth inhibition (DIPGX29),growth inhibition (DIPGX37),growth inhibition (DIPGX7),growth inhibition (DIPGX9),growth inhibition (HGGX39),growth inhibition (HGGX6),growth inhibition (HNSC),growth inhibition (SUDIPGIV),growth inhibition (SUDIPGVI),growth inhibition (SUDIPGXIII)
C=CC[N+]1([C@H]2C[C@H]3[C@@H]4CC[C@H]5C[C@H](O)[C@@H](N6CCOCC6)C[C@]5(C)[C@H]4CC[C@]3(C)[C@H]2OC(C)=O)CCCC1,-0.303%,-0.692%,1.36%,0.151%,4.24%,1.87%,2.05%,-0.149%,0.535%,1.02%
Fc1ccc(C(c2ccc(F)cc2)N2CCN(C/C=C/c3ccccc3)CC2)cc1,4.97%,2.42%,6.22%,3.95%,9.77%,2.44%,14.4%,15.8%,5.18%,8.8%
COC(=O)[C@@H]1CC2=CC(=O)CC[C@]2(C)[C@@]23O[C@@H]2C[C@@]2(C)[C@@H](CC[C@@]24CCC(=O)O4)[C@H]13,0.0665%,2.47%,-0.276%,0.756%,1.45%,1.56%,-0.69%,0.898%,1.05%,0.0503%
CCOC(=O)c1c(C)n(C)c2ccc(O)cc12,0.475%,0.373%,0.137%,-1.16%,1.77%,1.27%,-0.219%,0.902%,-0.0936%,-1.54%
CCN1CCN(c2cc(-c3ccc(F)cc3)c3c(n2)CCCCCC3)CC1,9.89%,1.2%,21.9%,4.47%,10.1%,0.894%,5%,4.82%,4.25%,2.42%
Nc1nc(O)c2ncn(CCC(CO)CO)c2n1,-0.633%,1.72%,0.291%,-0.106%,0.105%,-0.242%,0.639%,0.184%,1.56%,0.273%
CCc1c2c(nc3ccc(OC(=O)N4CCC(N5CCCCC5)CC4)cc13)-c1cc3c(c(=O)n1C2)COC(=O)[C@]3(O)CC,6.04% and 11.2%,2.87% and 1.26%,5% and 16.3%,7.83% and 32.1%,13.7% and 30.1%,7.49% and 10.4%,55.3% and 54.4%,49.3% and 46.9%,1.04% and 3.21%,-12% and 3.28%
Cn1cnc([N+](=O)[O-])c1Sc1ncnc2[nH]cnc12,15.9%,9.81%,21.6%,13.8%,18.2%,18.5%,55.8%,32.2%,8.24%,17.1%
CC(=O)N1CCN(c2ccc(OCC3COC(Cn4ccnc4)(c4ccc(Cl)cc4Cl)O3)cc2)CC1 (stereo not given),5.63%,1.48%,11.2%,4.81%,13.3%,9.98%,7.8%,13.7%,7%,12%
Fc1ccc([C@@H]2CCNC[C@H]2COc2ccc3c(c2)OCO3)cc1,1.88%,0.828%,1.44%,-0.123%,-1.48%,0.754%,54.9%,-0.812%,-0.542%,1.2%
COc1cc2ncnc(Nc3ccc(F)c(Cl)c3)c2cc1OCCCN1CCOCC1,3.09%,-0.0268%,1.03%,-0.279%,1.46%,4.13%,-1.23%,-5.34%,-6.03%,0.759%
CC(S)C(=O)NCC(=O)O (stereo not given),0.154%,-1.2%,-0.0217%,1.07%,2.86%,0.336%,0.528%,-0.0269%,-0.507%,-0.969%
CCC(NC(C)C)C(O)c1ccc(O)c(O)c1 (stereo not given),2.91%,3.09%,1.03%,1.97%,2.82%,5.22%,3.15%,1.08%,5.58%,1.21%
CN1CCC(=C2c3ccccc3C=Cc3ccccc32)CC1,1.58%,-0.405%,-0.277%,2.34%,7.18%,-0.0199%,1.09%,3.58%,1.48%,1.93%
CC(=O)O[C@H]1CC[C@@]2(C)C(=CC[C@@H]3[C@@H]2CC[C@]2(C)C(c4cccnc4)=CC[C@@H]32)C1,0.369%,-0.0357%,-0.259%,0.906%,2.75%,-0.409%,-1.27%,-0.864%,-0.189%,-0.391%
COc1ccc(O)cc1,-0.0157%,0.851%,0.553%,0.0566%,-0.798%,0.118%,0.201%,-3.15%,-3.4%,0.564%
Nc1ccn([C@@H]2O[C@H](CO)[C@@H](O)C2(F)F)c(=O)n1,16.7% and 17.4%,13.6% and 13%,16.9% and 16.6%,20.2%,20.4% and 20%,13.5% and 14.1%,52.4% and 59.5%,41.6% and 46%,4.24% and 4.14%,9.89% and 11.3%
CC(C(=O)O)c1ccc2c(c1)Cc1cccnc1O2 (stereo not given),0.469%,2.25%,2.38%,1.73%,3.25%,2.19%,2.91%,-1.77%,3.45%,-1.63%
COc1cc([C@@H]2c3cc4c(cc3[C@@H](O[C@@H]3O[C@@H]5CO[C@@H](C)O[C@H]5[C@H](O)[C@H]3O)[C@H]3COC(=O)[C@H]23)OCO4)cc(OC)c1O,12.6%,4.92%,8.84%,24.1%,10.5%,9.51%,61.4%,38.2%,3.89%,5.92%
CCCc1nc2c(C)cc(-c3nc4ccccc4n3C)cc2n1Cc1ccc(-c2ccccc2C(=O)O)cc1,-1.54%,-0.467%,-0.895%,-0.132%,-1.04%,-1.06%,-0.614%,-2.37%,0.572%,-1.14%
CS(=O)(=O)OCCCCOS(C)(=O)=O,1.61%,2.89%,1.75%,1.86%,3.01%,2.25%,-0.43%,0.215%,0.662%,0.839%
